# The whole screen tested about 300,000 compounds, of which about 37,000 (12%) were called active. No stated cut-off is given here; in the data, active means max response mostly above about 13% (no sharp cut-off); inactive means mostly below about 14%. The list comes from a sample in which actives are over-represented; it also holds similar structures and randomly drawn compounds.
# Experiment: Cycloheximide Counterscreen for Small Molecule Inhibitors of Shiga Toxin; further: read at 38.3 µM for the half of the compounds with a filed dose; 0% is about no effect
# Conditions: cell reporter, cycloheximide protein synthesis inhibition counterscreen; stronger effect = higher value
row,Structure (SMILES),max response
1,Cc1[nH]c2ccccc2c1C(=O)CN1CCCC(C)C1 (centres undefined),4.44% (inactive)
2,S=C(NCc1cccnc1)Nc1ccc(Cl)cc1Cl,9.37% (inactive)
3,CSc1nc(-c2ccco2)nn1C(=O)c1ccccc1Cl,1.46% (inactive)
4,CCCn1c(C2CCCN2c2nc(-c3ccc(C)cc3)cs2)nc2cc(Cl)c(N3CCCCC3)cc21 (centres undefined),2.93% (inactive)
5,CCn1cc(CN2CCC(C(=O)Nc3cccc(-c4cccc(Cl)c4)c3)CC2)c(C)n1,-9.71% (inactive)
6,Cc1cc2oc(=O)cc(CN(C)Cc3ccc(OC(F)F)cc3)c2cc1Cl,-1.16% (inactive)
7,COc1ccc(C(=O)NCCSc2ccccc2C)cc1,46% (active)
8,O=C(Cn1c(-c2cscn2)nc2ccccc21)Nc1ccc(Cl)cc1,-2.37% (inactive)
9,C/C(=N\Nc1nc(Nc2ccccc2)nc(N2CCOCC2)n1)c1cccs1,14.5% (inactive)
10,CCN1CCN(c2cc3nc(C)n(Cc4ccccc4)c(=O)c3cc2NC(=O)c2ccccc2F)CC1,-3.92% (inactive)
11,CN1C2CCC1/C(=C\c1ccccc1Cl)C(=O)/C2=C\c1ccccc1Cl,-1.18% (inactive)
12,COc1ccccc1CNC(=O)c1ccc(CS(=O)(=O)c2ccccc2)o1,-1.73% (inactive)
13,O=C(NCCN1CCOCC1)c1c(F)c(F)c(F)c(F)c1F,-3.15% (inactive)
14,CN(CC(=O)Nc1ccc(F)cc1)CC(=O)Nc1ccc(Cl)c(S(=O)(=O)N2CCOCC2)c1,-2.41% (inactive)
15,COc1ccc(/C(C)=N/NC(=O)c2ccc3nc[nH]c3c2)cc1,-2.63% (inactive)
16,CCCn1c(C)cc(/C=C(\C#N)C(=O)OCC(=O)Nc2cc(OC)c(OC)c(OC)c2)c1C,31.9% (active)
17,O=C(c1ccco1)N1CCN(C(=S)Nc2cc(F)cc(F)c2)CC1,-0.627% (inactive)
18,COc1ccc(-n2nc(C(=O)NCC(=O)N3CCN(c4ccccc4OC)CC3)c3ccccc3c2=O)c(OC)c1,24.9% (active)
19,CN(Cc1ccccc1)S(=O)(=O)c1nnc(NC(=O)c2ccccc2F)s1,-3.23% (inactive)
20,CC(Sc1nc2c([nH]c3ccccc32)c(=O)n1C)c1ccccc1 (centres undefined),-7.36% (inactive)
21,Cc1ccc(C(=O)/C=C/c2c(C)nn(-c3ccccc3)c2Cl)cc1,37.8% (active)
22,O=C(NCCCn1ccnc1)c1cc(-c2ccccc2)on1,27.9% (active)
23,CCN(CC)c1ccc(NC(=O)CN2CCN(c3ccccn3)CC2)cc1,-3.57% (inactive)
24,Cc1ccc(OCC(=O)Nc2ccc(S(=O)(=O)Nc3ccccn3)cc2)cc1,1.04% (inactive)
25,COc1ccc(OC)c(NC(=O)Cc2cccs2)c1,5.9% (inactive)

row,Structure (SMILES),max response
1,CCOc1ccc2nc(C(=O)N3CCCC(C)C3)sc2c1 (centres undefined),105% (active)
2,O=C(/C=C/c1ccc(Cl)cc1)NCCCn1ccnc1,13.1% (active)
3,CCOC(=O)NC(=O)/C(C#N)=C\c1ccccc1,-1.84% (inactive)
4,CCC(=O)NC(=S)Nc1ccc(NC(=O)c2ccco2)c(Cl)c1,16.5% (inactive)
5,Oc1ccc(-c2[nH]ncc2-c2nc3ccccc3s2)c(O)c1,10.7% (inactive)
6,O=C(COC(=O)c1ccc(F)cc1)Nc1nc2ccc([N+](=O)[O-])cc2s1,0.781% (inactive)
7,COC(=O)C1[C@H]2SC(C)(C)C(C(=O)OC)N2C(=O)N1Cc1nc2ccccc2s1 (some centres undefined),0.765% (inactive)
8,Cc1csc(NC(=S)Nc2cccc(Cl)c2)n1,41.1% (active)
9,CCOc1ccc(Br)cc1CSC(=N)N,-0.921% (inactive)
10,COc1cc(OC)c(OC)cc1/C=N/Nc1ncnc2c1[nH]c1ccc(C)cc12,-3.15% (inactive)
11,COc1cccc(N(C(=O)c2ccn[nH]2)C2(C(=O)Nc3c(C)cccc3C)CCCCC2)c1,-5.43% (inactive)
12,S=C1NC(c2ccccc2)=NCN1c1ccc(Br)cc1,11.3% (inactive)
13,Cc1ccc(N2C(=O)CN=C2Nc2nc(C)cc(C)n2)cc1,-2.81% (inactive)
14,COC(=O)c1ccc(-c2noc(CN(Cc3ccccn3)CC3CCCO3)n2)cc1 (centres undefined),-2.22% (inactive)
15,Cc1ccc(NC(=O)COc2ccc(/C=C3/NC(=O)NC3=O)cc2)cc1,-1.82% (inactive)
16,O=C(Nc1ccccc1-c1ccccc1)c1ccccc1[N+](=O)[O-],-3.24% (inactive)
17,CN(C(=O)CSc1nnc(-c2c[nH]c3ccccc23)o1)C1CCS(=O)(=O)C1 (centres undefined),1.22% (inactive)
18,COc1ccc(-n2c(C)nc3c(cnn3-c3ccccc3)c2=O)cc1,-2.87% (inactive)
19,O=C(CN(c1cc(C(F)(F)F)ccc1Cl)S(=O)(=O)c1ccccc1)NCc1cccnc1,-4.73% (inactive)
20,CCOCCCn1c(SCC(=O)Nc2cc(OC)ccc2OC)nc2ccccc2c1=O,-2.84% (inactive)
21,Cc1ccc(-c2nc(CS(=O)(=O)CC(=O)NCc3ccc4c(c3)OCO4)c(C)o2)cc1,-6.73% (inactive)
22,Cc1nc(C(=O)NCc2ccccc2)sc1C1(C)CC(c2cccnc2)=NO1 (centres undefined),-3.23% (inactive)
23,COc1ccc(-n2c(C)cc(C(=O)COC(=O)c3cc(OC)c(OC)cc3NC(=O)c3cccs3)c2C)cc1,-3.59% (inactive)
24,Cc1ccc(/C=N/NC(=S)Nc2cccc(S(=O)(=O)N(C)C)c2)o1,11.3% (inactive)
25,Cc1ccc(CN(C)Cc2cc(=O)oc3cc(C)c(Cl)cc23)cc1,8.9% (inactive)

row,Structure (SMILES),max response
1,COc1cc(NS(=O)(=O)c2ccc(NC(=S)NC(=O)c3ccc(Br)cc3)cc2)ncn1,0.589% (inactive)
2,O=C1c2ccccc2C(=O)C1c1ccccc1F,-5.87% (inactive)
3,CCc1cc(C(=O)OC)c(NC(=O)CC2Sc3ccc(C(F)(F)F)cc3NC2=O)s1 (centres undefined),0.357% (inactive)
4,O=C(NCCc1ccccn1)c1cc(-c2ccc(Cl)cc2)nc2ccccc12,-4.89% (inactive)
5,COc1ccc(OCC(=O)N2CCN(C(=O)c3cccs3)CC2)cc1,-2.3% (inactive)
6,COc1ccc(Nc2ncnc3ccc(Br)cc23)c(OC)c1,26.7% (active)
7,Nc1nc(NCC(=O)O)nc(N2CCCCCC2)c1[N+](=O)[O-],-3.03% (inactive)
8,CSc1cccc(NC(=O)CSc2ccccc2)c1,39.6% (active)
9,C=CCn1c(C)cc(C2=NNC(=NCC)SC2)c1C,-12% (inactive)
10,CCCCC(=O)Nc1c2c(nn1-c1ccc([N+](=O)[O-])cc1)CS(=O)(=O)C2,-4.82% (inactive)
11,O=C(NC(=O)c1ccccc1)Nc1ccccc1O,38.7% (active)
12,COc1cccc(NC(=S)NCc2ccco2)c1,18.2% (active)
13,CC(=O)CCS(=O)(=O)c1ccc(C)c(C)c1,27.6% (active)
14,O=C(Nc1ccc(F)cc1)C1CCCN(S(=O)(=O)c2ccc(-n3cnnn3)cc2)C1 (centres undefined),-0.989% (inactive)
15,CCc1nnc(NC(=O)CCCSc2nc3ccccc3[nH]2)s1,-1.42% (inactive)
16,O=C(CCc1c[nH]c2ccccc12)NCCOc1ccccc1,25.1% (inactive)
17,O=C(Nc1ccc2c(c1)OCCO2)c1ccc(Cl)c(S(=O)(=O)N2CCCCC2)c1,45.3% (active)
18,COc1cc(/C=N/NC(=O)Cc2ccccc2)cc(OC)c1OC,-1.38% (inactive)
19,O=C(c1[nH]ncc1-c1ccc(Cl)cc1)C1CO1 (centres undefined),16.3% (inactive)
20,CCOc1ccc(S(=O)(=O)N2CCN=C2Cc2ccccc2)cc1C,-7.25% (inactive)
21,Cc1nc(-c2ccccc2)cn2c1nc1ccccc12,12.4% (inactive)
22,COc1ccccc1-c1cc(C(=O)NCCCn2ccnc2)no1,-1.18% (inactive)
23,Cc1cc(C)cc(NC(=O)C2CCCN(S(=O)(=O)c3ccc4[nH]c(=O)ccc4c3)C2)c1 (centres undefined),1.72% (inactive)
24,COc1ccc(C)cc1NC(=O)NCCCCc1ccccc1,7.65% (inactive)
25,COc1ccc(/C=C2\CCc3ccccc3C2=O)c(OC)c1OC,35.6% (active)

row,Structure (SMILES),max response
1,Cc1cccc(CN2CCC(n3nccc3NC(=O)c3ccccc3C)CC2)n1,2.27% (inactive)
2,CCOc1cc(-c2cc(-c3ccc(NC(C)=O)cc3)nc(N)c2C#N)ccc1O,-3.59% (inactive)
3,CN(C)C(=O)c1coc2nc3ccccc3nc12,4.74% (inactive)
4,CN(C)S(=O)(=O)c1cccc(NC(=O)COC(=O)C2(c3ccccc3F)CCCC2)c1,-2.67% (inactive)
5,CCOc1ccc(OCC)c(NC(=O)CCS(=O)(=O)c2ccc(C)cc2)c1,-3.4% (inactive)
6,O=C(CCn1c(SCC(=O)c2ccccc2)nc2ccccc2c1=O)NCc1ccc(F)cc1,-3.48% (inactive)
7,CC(C(=O)c1ccc(-c2ccccc2)cc1)[n+]1cccc(Br)c1 (centres undefined),-1.92% (inactive)
8,CCc1nnc(NC(=O)CCC(=O)N2CCN(c3cc(C)ccc3C)CC2)s1,-5.72% (inactive)
9,Cc1ccc2c(C)c(C(=O)N3CCC(N4CCC(C(=O)NC5CC5)CC4)CC3)oc2c1,0.384% (inactive)
10,COC(=O)c1ccc(-n2cnc3ccccc32)nc1,24.9% (active)
11,Cc1ccsc1C1C(C#N)=C(N)OC2=C1C(=O)CC(C)C2 (centres undefined),-3.34% (inactive)
12,O=C(Nc1ccccc1)Nc1ccc(C(F)(F)F)cn1,13% (inactive)
13,Cc1c(CCC(=O)N[C@@H](CC(C)C)C(=O)O)c(=O)oc2c(C)c3oc4c(c3cc12)CCCC4,-2.26% (inactive)
14,CCOC(=O)C1=C(C(=O)OCC)C(C(=O)OCC)N(S(=O)(=O)C(F)(F)F)c2ccccc21 (centres undefined),2.14% (inactive)
15,O=C(c1cccs1)C1C(c2ccc(Br)cc2)NC(=S)NC1(O)C(F)(F)F (centres undefined),29.2% (active)
16,CO/N=C/c1cn(-c2ccc(Cl)cc2)nn1,24.4% (active)
17,CCC(C)N(C)C1CCN(C(=S)Nc2ccc(OC)cc2)CC1 (centres undefined),2.11% (inactive)
18,O=C(N/N=C/c1ccc2c(c1)OCO2)C(=O)N1CCCC1,46.6% (active)
19,COC(=O)c1c(NC(=O)c2ccc(S(=O)(=O)N3CCOCC3)cc2)sc2c1CCN(C(C)C)C2,-1.08% (inactive)
20,CSCC[C@H](NC(=O)OC(C)(C)C)C(=O)N/N=C/c1cc2ccc(C)cc2nc1Cl,-2.35% (inactive)
21,CCC(C)c1ccc(NC(=S)N2CCCC2)cc1 (centres undefined),35.2% (active)
22,CCOCc1nnc(NC(=O)CSc2ccc(C)cc2)s1,-1.61% (inactive)
23,Cc1cc(C(=O)NCCCc2ccccc2)no1,13.1% (active)
24,Cc1nc2ccc(C(=O)N/N=C/c3ccc(O)cc3)cc2[nH]1,7.31% (inactive)
